Results taken from PubChem BioAssay (Tox21).
Results filed as inconclusive are left out. Activity calls are given as the source filed them. Calls follow the shape of the dose curve; as a rule, active = well fitted cell-killing curve with a large enough effect in the repeat runs (not every such curve was filed as active); inconclusive = weak or mixed curves, or effect the other way; inactive = no such curve, though single readings can be large or run the other way.

experiment: qHTS assay to identify small molecule antagonists of the estrogen related receptor signaling pathway with the pleiotropic PPARgamma coactivator (PGC) from Tox21 10K library - cell viability counter screen (AID 1224840); conditions: PGC/ERR reporter cells viability, CellTiter-Fluor, 17.5 h; series mostly up to 92.4 µM; viability change, negative = cytotoxic: at the top concentration; also: nearly all actives have a fitted effect of over 40% in size
Description: National Center for Advancing Translational Sciences [NCATS]
NIH Chemical Genomics Center [NCGC]
U.S. Environmental Protection Agency [EPA]
National Institutes of Environmental Health Sciences [NIEHS]
National Toxicology Program [NTP]
U.S. Food and Drug Administration [FDA]
Estrogen related receptors (ERRs), the first orphan nuclear receptors discovered, play an important role in the control of cellular energy metabolism. ERRs are required for high-energy production in response to the environmental challenges. The pleiotropic PPARgamma coactivator (PGC) is a major partner of ERR and a key regulator in energy homeostasis. Together they have been implicated in the etiology of metabolic disorders such as Type 2 diabetes and metabolic syndrome. ERR-alpha was also identified as an adverse marker for breast cancer progression; ERR-alpha-positive tumors have a poor prognosis. To screen and to identify environmental compounds that perturb the ERR and PGC/ERR signaling pathways could provide valuable information for potential therapeutic or preventive measures in the treatment of metabolic disease. To differentiate true PGC/ERR antagonists or agonist from cytotoxic substances, the assay is multiplexed with cell viability assay.
Tox21 Assay Protocol Summary:
The PGC/ERR cells were dispensed at 2,000 cells/5 ul/well in 1536-well white plates using a Multidrop dispenser. After the assay plates were incubated at a 37 C/5% CO2 incubator for 6 hours, 23 nL of compounds dissolved in DMSO, positive and negative controls or DMSO only was transferred to the assay plate by a pin tool. The plates were incubated at 37 C for 17.5 hours. 1 ul/well of CellTiter-Fluor reagent was added into the assay plates using a Flying Reagent Dispenser. After 30-minute incubation at 37 C/5% CO2, the fluorescence intensity in the plates was measured using a ViewLux plate reader.
% is scaled to controls: 0 for no effect and ±100 for the full control effect; potency is read from the fitted curve at half-maximal effect.

For CCOC=C(C(=O)OCC)C(=O)OCC, which “viability change, negative = cytotoxic” value is on record?
Its value is 1.77% (inactive).

With COc1cc(C(C)C)ccc1C as the molecule, how does the viability change, negative = cytotoxic read?
Its viability change, negative = cytotoxic is -28.8% [at 19 µM] (inactive).

Which “viability change, negative = cytotoxic” value does the source give for CC1(C)[C@H](C(=O)OCc2cccc(Oc3ccccc3)c2)[C@@H]1C=C(Cl)Cl here?
Its value is -0.633% (inactive).

With C1=CCCC1 as the molecule, how does the “viability change, negative = cytotoxic” value read?
Its value is -8.32% (inactive).

With Nc1ccc(Cl)c([N+](=O)[O-])c1 as the molecule, how does the “viability change, negative = cytotoxic” value read?
Its value is -24.1% (inactive).

With COC(=O)c1ccc([N+](=O)[O-])cc1 as the molecule, how does the “viability change, negative = cytotoxic” value read?
Its value is 6.14% (inactive).

Which Potency does the source give for CCCCCCCCOC(=O)c1cc(O)c(O)c(O)c1 here?
The Potency was 34.4 µM (active).

Which “viability change, negative = cytotoxic” value does the source give for CCOc1nc(F)cc2nc(S(=O)(=O)Nc3c(Cl)cccc3C(=O)OC)nn12 here?
The value was -8.84% (inactive).

With C=C(C)CCO as the molecule, how does the “viability change, negative = cytotoxic” value read?
The value was -0.332% (inactive).

Which Potency does the source give for C=C1C(CCl)(CCl)C2(Cl)C(Cl)C(Cl)C1(Cl)C2(Cl)Cl (stereo not given) here?
The Potency was 53.8 µM (active).

With CCCOC(=O)c1ccc(O)cc1 as the molecule, how does the “viability change, negative = cytotoxic” value read?
The value was -4.09% (inactive).

With CC(C)(C)C1=CC(=O)C(C(C)(C)C)=CC1=O as the molecule, how does the “viability change, negative = cytotoxic” value read?
The value was -18.7% [at 42.5 µM] (inactive).

Which “viability change, negative = cytotoxic” value does the source give for CCCCCCCCCCCC(=O)Cl here?
Its value is 1.24% (inactive).

With O=C(Nc1ccccc1)c1cc(Cl)ccc1O as the molecule, how does the Potency read?
Its Potency is 17.2 µM (active).

With CN1CC[C@H](c2c(O)cc(O)c3c(=O)cc(-c4ccccc4Cl)oc23)[C@H](O)C1 as the molecule, how does the “viability change, negative = cytotoxic” value read?
Its value is -26.5% [at 42.5 µM] (inactive).

Which “viability change, negative = cytotoxic” value does the source give for CN(C/C=C/c1ccccc1)Cc1cccc2ccccc12 here?
The value was -22.4% [at 42.5 µM] (inactive).

With CO[Si](OC)(c1ccccc1)c1ccccc1 as the molecule, how does the “viability change, negative = cytotoxic” value read?
The value was -20.4% (inactive).

For C=CC(=O)OCC(Br)CBr (stereo not given), which “viability change, negative = cytotoxic” value is on record?
Its value is -5.48% (inactive).

Which viability change, negative = cytotoxic does the source give for O=C(O)CN(CCCN(CC(=O)O)CC(=O)O)CC(=O)O here?
The viability change, negative = cytotoxic was -3.45% [at 19 µM] (inactive).

Which “viability change, negative = cytotoxic” value does the source give for NC(=O)C1CO1 (stereo not given) here?
Its value is -7.18% (inactive).

With Nc1cc([N+](=O)[O-])ccc1Cl as the molecule, how does the “viability change, negative = cytotoxic” value read?
The value was -3.94% (inactive).

With C=CC(=O)OCCOC1C2CCC1C1CC=CC12 (stereo not given) as the molecule, how does the viability change, negative = cytotoxic read?
The viability change, negative = cytotoxic was -0.314% [at 19 µM] (inactive).

For [Cl][Dy]([Cl])[Cl], which “viability change, negative = cytotoxic” value is on record?
The value was -4.83% (inactive).

With Cc1ccc(Cl)c(N)c1Cl as the molecule, how does the “viability change, negative = cytotoxic” value read?
Its value is -14% (inactive).

For C=C(C)C1CCC(C)CC1O (stereo not given), which “viability change, negative = cytotoxic” value is on record?
Its value is 12.2% (inactive).

With CC(C)c1ccc2sc3ccccc3c(=O)c2c1 as the molecule, how does the “viability change, negative = cytotoxic” value read?
The value was 10.9% (inactive).

For N#Cc1nc(Cl)c(Cl)c(Cl)c1Cl, which Potency is on record?
Its Potency is 15.4 µM (active).

For Nc1ccc2c(S(=O)(=O)O)cccc2c1S(=O)(=O)O, which “viability change, negative = cytotoxic” value is on record?
The value was 0.812% [at 42.5 µM] (inactive).

Which Potency does the source give for CN(C[C@@H](CC[N+]12CCC(C3CCCCC3)(CC1)CC2)c1ccc(Cl)c(Cl)c1)C(=O)c1cc(C(F)(F)F)cc(C(F)(F)F)c1 here?
Its Potency is 30.6 µM (active).

With C1CCSC1 as the molecule, how does the “viability change, negative = cytotoxic” value read?
Its value is 10.4% (inactive).

Which “viability change, negative = cytotoxic” value does the source give for CCSCC here?
The value was 4.18% (inactive).

Which “viability change, negative = cytotoxic” value does the source give for O=C(N[C@H](CO)[C@H](O)c1ccc([N+](=O)[O-])cc1)C(Cl)Cl here?
The value was -3.51% (inactive).

Which “viability change, negative = cytotoxic” value does the source give for CCOC(=O)C1=NN(c2ccc(Cl)cc2Cl)C(C)(C(=O)OCC)C1 (stereo not given) here?
The value was -0.363% (inactive).

Which “viability change, negative = cytotoxic” value does the source give for CCCCCCCCc1ccc(Nc2ccc(CCCCCCCC)cc2)cc1 here?
Its value is 5.82% [at 42.5 µM] (inactive).

With Cc1cc(Br)ccc1NC(=O)CCl as the molecule, how does the Potency read?
The Potency was 15.4 µM (active).

For CCN(CC)c1ccc(C=O)cc1, which “viability change, negative = cytotoxic” value is on record?
Its value is 2.04% (inactive).

With C=CCc1cc(S(=O)(=O)c2ccc(O)c(CC=C)c2)ccc1O as the molecule, how does the “viability change, negative = cytotoxic” value read?
The value was -5.01% (inactive).

Which “viability change, negative = cytotoxic” value does the source give for CCn1c2ccccc2c2ccccc21 here?
Its value is -3.75% (inactive).

For CCCC(C)C=O (stereo not given), which “viability change, negative = cytotoxic” value is on record?
Its value is 14.2% (inactive).

With c1ccc(-c2nc3ccccc3[nH]2)cc1 as the molecule, how does the “viability change, negative = cytotoxic” value read?
Its value is -14.8% (inactive).
